Test results reported in PubChem BioAssay AID1814 (Broad Institute, 2009).
Screen size: about 300,000 compounds; about 22,000 (7.3%) were called active. Roughly 2% stayed inconclusive and do not appear here. The full list was thinned out, with actives kept by preference. Values without a mark were called inactive. Cut-off read from the data, not from the text of the source: active = activity score below about -60%; inconclusive = mostly about -28% to -61%; inactive = positive scores.

Assay: Activators working through SNCA 5'UTR binding (MLPCN) (AID 1814)
Details: alpha-synuclein 5'UTR reporter, activators screen; active compounds read low; tested at 7.5 µM

For `O=C(Nc1ccccc1)c1ccccc1NC(=O)C(F)(F)F`, which activity score is on record?
Its activity score is -85.9% (active).

With `Cc1ccc(NC(=S)NC2CCCC2)cc1` as the molecule, how does the activity score read?
The activity score was -65.1% (active).

With `Cc1ccc(N/N=C2\COC(C)(C)CC2=O)cc1` as the molecule, how does the activity score read?
Its activity score is -141% (active).

With `CCOc1cc2[nH]c(=S)n(Cc3ccc(C(=O)N4CCN(C)CC4)cc3)c(=O)c2cc1OCC` as the molecule, how does the activity score read?
The activity score was 86.1%.

Which activity score does the source give for `COC(=O)c1cc(Cl)c(NC(=O)c2ccco2)cc1OC` here?
Its activity score is -96% (active).

With `Cc1ccc(N=C2NC(=O)c3cccc([N+](=O)[O-])c32)cc1` as the molecule, how does the activity score read?
Its activity score is -141% (active).

Which activity score does the source give for `CCS(=O)(=O)n1nc(-c2ccc(OC)cc2)nc1SC` here?
The activity score was -98.6% (active).

With `O=C(Nc1nc(-c2ccc3c(c2)OCO3)cs1)c1ccncc1` as the molecule, how does the activity score read?
The activity score was -99.5% (active).

For `Fc1ccc2nc(N3CCCCC3)sc2c1`, which activity score is on record?
The activity score was -129% (active).

For `Cc1cccc(-n2c(C)cc(/C=N\NC(=O)c3cccs3)c2C)c1`, which activity score is on record?
The activity score was -62.2% (active).

Which activity score does the source give for `CSc1nsc(NC(=O)Nc2ccccc2)n1` here?
The activity score was -123% (active).

For `O=C(CN1CCCCCC1)Nc1ccc(Br)cc1Br`, which activity score is on record?
Its activity score is -101% (active).

With `COc1ccc(/C=C2\SC(=O)N(CCC(=O)NC3CCS(=O)(=O)C3)C2=O)cc1` (configuration not stated) as the molecule, how does the activity score read?
Its activity score is -71.6% (active).

For `O=C1NC(c2ccncc2)Nc2sc3c(c21)CCCC3` (configuration not stated), which activity score is on record?
The activity score was -66.2% (active).

With `Cc1noc(C)c1/C=N/Nc1ccc2ccccc2n1` as the molecule, how does the activity score read?
Its activity score is -146% (active).

With `O=C(Nc1ccn(Cc2ccccc2)n1)c1cccc(F)c1` as the molecule, how does the activity score read?
The activity score was -95.8% (active).

Which activity score does the source give for `CC(=O)Nc1ccc(-c2nc3ccccc3o2)cc1` here?
Its activity score is -91.4% (active).

Which activity score does the source give for `CCc1ccc(Oc2coc3cc(OC(=O)c4cc5ccccc5oc4=O)ccc3c2=O)cc1` here?
The activity score was -67% (active).

Which activity score does the source give for `O=C(c1cc(-c2ccc(O)cc2)on1)N1CCCc2ccccc21` here?
Its activity score is -95.6% (active).

Which activity score does the source give for `Cc1ccc2c(c1)NCC(C(=O)NC1CCC(C)CC1)O2` (configuration not stated) here?
The activity score was -67.9% (active).

For `Cc1csc(NC(=O)CSc2nnc(-c3cccnc3)o2)n1`, which activity score is on record?
The activity score was -101% (active).

With `CSCCC(NC(=O)c1ccco1)C(=O)Nc1cc(C)ccn1` (configuration not stated) as the molecule, how does the activity score read?
Its activity score is -130% (active).

Which activity score does the source give for `COc1ccc(-c2cn3ccsc3n2)cc1` here?
The activity score was -105% (active).

With `Cc1ccc(NC(=O)C(=O)NCc2ccco2)c(C)c1` as the molecule, how does the activity score read?
The activity score was -101% (active).

For `Cc1cc(C)c2nc(NC(=O)C3CCCO3)sc2c1` (configuration not stated), which activity score is on record?
The activity score was -107% (active).

Which activity score does the source give for `COc1ccccc1N1CCN(C(=O)CSc2ncnc3c2cnn3-c2ccc(C)c(C)c2)CC1` here?
The activity score was -144% (active).

With `C=CCNC(=O)c1ccc2c3n(nc2c1)-c1ccc(C)cc1CO3` as the molecule, how does the activity score read?
The activity score was -197% (active).

With `COc1ccccc1N1CCN(/N=C\C(Br)=C\c2ccccc2)CC1` as the molecule, how does the activity score read?
Its activity score is -74.9% (active).

With `COc1ccc(-c2csc(NC(=O)COC(=O)Cc3ccc(Cl)cc3Cl)n2)cc1` as the molecule, how does the activity score read?
The activity score was -99.4% (active).

With `COc1ccccc1C1=Nc2cccc3cccc(c23)N1` as the molecule, how does the activity score read?
Its activity score is -62.4% (active).

With `COc1cc(OC)cc(C(=O)NCC(=O)OCc2csc(-c3ccccc3)n2)c1` as the molecule, how does the activity score read?
Its activity score is -73.7% (active).

With `O=c1c(-c2cccc(Cl)c2)c[nH]n1-c1ccccc1` as the molecule, how does the activity score read?
Its activity score is -74.9% (active).

Which activity score does the source give for `CC(=O)c1ccc(NC(=S)NC(=O)CC(C)C)cc1` here?
The activity score was -98.8% (active).

Which activity score does the source give for `CC(C)c1ccc(NC(=O)NC2CCCCC2)cc1` here?
The activity score was -244% (active).

For `Cc1ccc(C(=O)NNC(=O)c2cccs2)cc1`, which activity score is on record?
Its activity score is -65.9% (active).

For `Brc1ccc(-c2nnc(-c3ccccc3)o2)o1`, which activity score is on record?
The activity score was -63.8% (active).

With `COc1ccc(-c2cn3ccc(C)cc3n2)cc1` as the molecule, how does the activity score read?
Its activity score is 92.2%.

With `CCSc1nnc(-c2cc3c(s2)-c2ccccc2CC3)o1` as the molecule, how does the activity score read?
The activity score was -102% (active).

Which activity score does the source give for `CCOC(=O)c1cnc2[nH]c3ccccc3n2c1=O` here?
The activity score was -85.9% (active).

Which activity score does the source give for `COc1ccc(-c2cn3cccnc3n2)cc1` here?
The activity score was -75.4% (active).

For `CC(C)(C)NC(=O)Cn1nnc(-c2ccccc2Cl)n1`, which activity score is on record?
The activity score was -117% (active).

For `CCOc1ccc(NC(=O)Nc2cc(C)on2)cc1`, which activity score is on record?
The activity score was -128% (active).

Which activity score does the source give for `Cc1ccc(NC(=O)Nc2nnc(-c3ccncc3)s2)cc1` here?
The activity score was -68% (active).

Which activity score does the source give for `O=C(NNC(=O)c1ccc(Cl)cc1Cl)c1cccs1` here?
Its activity score is -115% (active).

For `O=[N+]([O-])c1ccc2oc(-c3cccc(O)c3)nc2c1`, which activity score is on record?
Its activity score is -91.7% (active).

Which activity score does the source give for `O=C(CSc1cccc[n+]1[O-])c1ccc(-c2ccccc2)cc1` here?
The activity score was -146% (active).

Which activity score does the source give for `CCCc1ccc(OCCNC(=O)c2ccco2)cc1` here?
Its activity score is -90.6% (active).

For `CCOC(=O)/C(C#N)=C/c1ccc(OCC(=O)Nc2ccccc2)c(OC)c1`, which activity score is on record?
The activity score was -119% (active).

Which activity score does the source give for `Cc1ccc(Cl)c(OCC(=O)N2CCc3ccccc3C2)c1` here?
The activity score was -117% (active).

For `CCOc1ccc(NS(=O)(=O)c2ccc(C)c(C(N)=O)c2)cc1`, which activity score is on record?
The activity score was -72.9% (active).

Which activity score does the source give for `O=C(Nc1ccccc1)Nc1ccc(C(F)(F)F)cn1` here?
Its activity score is -120% (active).

Which activity score does the source give for `c1ccc(-c2nccc(-c3ccc(-n4cnc5ccccc54)cc3)n2)nc1` here?
The activity score was -88% (active).

For `Cc1ccc(O)c(CNc2nc3ccccc3[nH]2)c1`, which activity score is on record?
The activity score was -69.9% (active).

With `CN(c1cccc(NC(=O)Nc2ccc(Cl)cc2)c1)S(C)(=O)=O` as the molecule, how does the activity score read?
Its activity score is -112% (active).

For `Cc1ccc(-c2csc(NC(=O)C3=COCCO3)n2)cc1C`, which activity score is on record?
Its activity score is -176% (active).

With `CCOC(=O)N1CCN(S(=O)(=O)c2ccc(C(=O)Nc3ccc(F)cc3F)cc2)CC1` as the molecule, how does the activity score read?
Its activity score is 69.5%.

With `COc1ccc(COC(=O)c2n[nH]c3ccccc23)cc1F` as the molecule, how does the activity score read?
Its activity score is -96.4% (active).

For `CCNC(=O)N1CCCC(C(=O)c2ccc(-c3ccccc3)cc2)C1` (configuration not stated), which activity score is on record?
The activity score was -101% (active).

For `O=C(/C=C/c1ccc(Cl)c([N+](=O)[O-])c1)c1ccc(O)cc1`, which activity score is on record?
Its activity score is -156% (active).

For `O=c1oc2cc(O)ccc2cc1-c1ccc(F)cc1`, which activity score is on record?
Its activity score is -115% (active).

For `O=C(NCCc1ccc(F)cc1)c1n[nH]c2ccccc12`, which activity score is on record?
Its activity score is -150% (active).

With `CC1C/C(=N/NC(=O)c2cccs2)CC(C)(C)C1` (configuration not stated) as the molecule, how does the activity score read?
The activity score was -101% (active).

Which activity score does the source give for `CCN(CC)c1ccc(C(=O)c2cnc(/N=C/N(C)C)s2)cc1` here?
Its activity score is -64.1% (active).

With `CC(=O)c1ccc(S(=O)(=O)N2CCN(C(=O)/C=C/c3ccc4ccccc4n3)CC2)cc1` as the molecule, how does the activity score read?
The activity score was 62.4%.

With `Cc1c(N=Nc2ccc(N(C)C)cc2)c(=O)n(-c2ccccc2)n1C` as the molecule, how does the activity score read?
Its activity score is -101% (active).

Which activity score does the source give for `O=C(CC1SCCNC1=O)Nc1ccc(Cl)c(Cl)c1` (configuration not stated) here?
Its activity score is -77.7% (active).

For `Cc1nc(C)c(-c2csc(NCCc3ccccc3)n2)s1`, which activity score is on record?
Its activity score is -84.7% (active).
